Screening data from PubChem BioAssay.
Texas Red fluor = Texas Red region autofluorescence | Compound fluorescence, Texas Red channel, 547/618 nm; active compounds read high | max dye-equivalent concentration, M | 59,000 compounds, 0.06% hits | AID 587; in the data active means max dye-equivalent concentration above about 10 nM; inconclusive means between about 1.1 nM and that limit
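qHTS profiling of intrinsic compound fluorescence; 100 mM Tris pH 8.0; 15 min RT; ex 547 / em 618 nm; response expressed as Texas Red dye-equivalent concentration from six-point plate standard.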
A647 fluor = compound fluoresces in the A647 spectral region; Compound fluorescence, A647 channel (570/671 nm), Tris buffer; max dye-equivalent concentration, M; 59,000 tested, under 10 active;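 further: values scaled relative to a standard on each plate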
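Compound fluorescence was measured in 100 mM Tris buffer, pH 8.0, after 15 min at room temperature, using 570 nm excitation and 671 nm emission filters. Signal was normalized to a per-plate Alexa 647 standard curve and expressed as dye-equivalent concentration at each compound concentration.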
Resorufin fluor = compounds fluorescent in resorufin spectral region | Compound fluorescence, resorufin region 547/598 nm, buffer; active compounds read high | max dye-equivalent concentration, M | 59,000 compounds, 0.04% hits | AID 588
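Compounds in 100 mM Tris, pH 8.0, incubated 15 min at room temperature, then fluorescence read at 547 nm excitation/598 nm emission. Signal converted to dye-equivalent concentration via an on-plate six-point resorufin standard curve, per compound concentration.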
A488 fluor = compound fluoresces in the A488 spectral region; compound autofluorescence, A488 spectral region, dye equivalency; Compound Type: qHTS ECL - MLSMR; max dye equivalency, M; 59,000 compounds, 0.1% hits; AID 591
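Intrinsic compound fluorescence is measured in 100 mM Tris buffer at pH 8.0 following 15 min incubation at room temperature. Intensities at 480 nm excitation/540 nm emission are calibrated to an on-plate A488 concentration series, giving dye-equivalent concentrations.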
Fluorescein autfl = compound autofluorescence in fluorescein spectral region | Compound autofluorescence, 480/540 nm, fluorescein-equivalent; active compounds read high | max fluorescein-equivalent concentration, M | 59,000 compounds, 0.91% hits | AID 593; in the data active means max fluorescein-equivalent concentration above about 10 nM; inconclusive means between about 1.1 nM and that limit
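Each compound is tested across a concentration series in 100 mM Tris buffer at pH 8.0. After 15 min at room temperature, plates are imaged with 480 nm excitation and 540 nm emission filters, and intensities are converted to fluorescein-equivalent values.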
Rhodamine fluor = compound fluoresces in the rhodamine spectral region | max dye-equivalent concentration, M | 59,000 compounds, 0.05% hits | Rhodamine-region fluorescence, 547/598 nm, Tris buffer; active compounds read high; in the data active means max dye-equivalent concentration above about 11 nM; inconclusive means between about 1.1 nM and that limit
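Compounds in 100 mM Tris buffer, pH 8.0, were incubated 15 min at room temperature, then read at 547 nm excitation and 598 nm emission. Fluorescence was normalized against a per-plate six-point rhodamine standard curve as dye-equivalent concentration.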
* marks the source's active call; other numbers are inactive results; i = inactive; ? = inconclusive; ! = repeats disagree. In the library only some 0.95% were active in any assay of this set; here they are far more common. Unless noted, how the calls were made is not given here.

SMILES	Texas Red fluor	A647 fluor	Resorufin fluor	A488 fluor	Fluorescein autfl	Rhodamine fluor
Oc1cc(O)cc(/C=C\c2ccc(O)c(O)c2)c1	i	1e-09	i	i	?	i
CC1(C)c2ccccc2N2CC(=O)NC21/C=C/c1ccco1 (configuration not stated)	i	1e-09	i	i	?	i
COc1ccc(NCc2c(O)ccc3ccccc23)cc1	i	3.94e-08	i	i	?	i
COc1cc(Cn2c(N)c(C#N)c3nc4ccccc4nc32)cc(OC)c1	i	4.53e-08	i	i	?	i
CCOc1ccc(C2C=C(c3ccc(C)cc3)Nc3nnnn32)cc1 (configuration not stated)	i	1e-09	i	i	?	i
CN(C)c1ccc(/C=C/c2ccncc2)cc1	i	2.56e-08	i	i	1.15e-08M*	i
COCCn1c(=O)c(-c2ccc(Cl)cc2)nc2cnc(OCc3ccccc3)nc21	i	1.3e-09	i	i	i	i
COc1ccc(CCNS(=O)(=O)c2ccc(C3CNC(=O)C3)cc2)cc1OC (configuration not stated)	i	3.2e-09	i	i	i	i
CC(=O)OCC(=O)NCc1ccc2c(c1)OCO2	i	4.03e-08	i	i	?	i
CC(C)(CN)SCc1ccccc1	i	3.7e-09	i	i	i	i
N#Cc1c(C(F)(F)F)cc(-c2ccccc2)nc1SCc1nc(N)nc(N2CCOCC2)n1	i	1e-09	i	i	1.62e-08M*	i
C=CCOn1c(=O)c(-c2cc3ccccc3o2)[n+]([O-])c2ccccc21	i	2.18e-08	i	i	1.88e-08M*	i
COc1ccc(CNc2ncnc3ccc(-c4ccc(N(C)C)cc4)cc23)c(OC)c1	i	3.01e-08	i	i	?	i
COc1ccc(C2CNC(=O)C2)cc1OC1CCCC1 (configuration not stated)	i	1.3e-09	i	i	1.14e-08M*	i
CCOC(=O)CN=C1CC(C)(C)CC2=C1Sc1ncnc(N(C)C)c1N2	i	1e-09	?	?	3.4e-08M*	?
CCOC(=O)N1CCN(C2=Nc3cccc4cccc2c34)CC1	i	1e-09	i	?	4.8e-08M*	i
CCOC(=O)c1c(C)oc2c1c(/C=N/c1ccccn1)c(O)c1ccccc12	i	1e-09	i	i	2.15e-08M*	i
Cn1ncc(N=Cc2ccccc2O)c1C(=O)Nc1ccccc1	i	7.56e-08	i	i	i	i
CN(C)c1ncc2nc(-c3cccs3)c(=O)n(CCC#N)c2n1	i	9.3e-09	i	?	3.65e-08M*	i
C[C@@]12C(=O)OC(=O)[C@@]1(C)[C@H]1CC[C@@H]2O1	?	3.7e-09	i	i	?	i
O=C(N/N=C\c1ccc2c(c1)CCC2)c1ccccc1O	i	3.8e-09	i	i	?	i
O=c1cc(-c2ccccc2)oc2cc(O[C@H]3O[C@H](CO)[C@@H](O)[C@H](O)[C@@H]3O)c(O)c(O)c12	i	1.42e-08	i	i	i	i
COc1ccc(C2C3=C(CC(C)(C)CC3=O)Nc3c2c(=O)[nH]c(=O)n3Cc2ccccc2)cc1OC (configuration not stated)	i	5.28e-08	i	i	1.1e-08M*	i
CC1CC=C2C(C#N)=C(N)C(C#N)(C#N)C(c3cccs3)C2C1 (configuration not stated)	i	2.37e-08	i	i	2.66e-08M*	i
COc1nccc(Nc2ccccc2)c1C#N	?	1.69e-08	i	i	?	i
CCN(CC)CCN1C(=O)c2cccc3cc(N)cc(c23)C1=O	i	1.2e-09	i	?	3.89e-08M*	i
COc1ccc(O)c(C(=O)c2cc(C#N)c(=O)n(CCN3CCOCC3)c2)c1	i	1e-09	i	i	i	i
